Measured values taken from PubChem BioAssay AID1628 (Sanford-Burnham Center for Chemical Genomics, 2009).
Among all 190,000 compounds or so, about 930 (0.49%) were called active.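 Rule for the calls: active = z-score of insulin promoter reporter brightness in nuclei below -3 at 5 µM, with at least 500 cells counted; inconclusive = wells with under 500 cells, flagged as toxic or sparse; inactive = the rest.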 This is one part of the list. Results with a measured potency or affinity are listed apart.

Assay: decrease of insulin promoter-GFP reporter – imaging, high-content screening, mouse beta cells (AID 1628)
Details: MIN6 insulin promoter GFP reporter, at 5 µM, stronger effect = lower value

| Compound | z-score |
| --- | --- |
| Cc1nc2ccc(S(=O)(=O)NC(C(=O)N3CCC(C)CC3)C(C)C)cc2s1 (stereo not given) | -4.34 (active) |
| CN1CC=C2C(C#N)=C(N)C(C#N)(C#N)[C@H](c3cccc(Cl)c3)C2C1 (stereo not given in full) | 15.9 (inactive) |
| COc1ccc(OCCn2cc(/C(N)=N/O)c3ccccc32)cc1 | 3.09 (inactive) |
| N#Cc1cccc(NC(=O)CSc2ccc3c4c(cccc24)C(=O)c2ccccc2-3)c1 | 4.94 (inactive) |
| COC(=O)c1cc2c(-c3ccccc3)cc3ccccn3c-2c1C(=O)OC | 3.3 (inactive) |
| CC(C)(C)c1ccc(Cn2c(=N)n(CC(O)c3ccco3)c3ccccc32)cc1 (stereo not given) | -5.45 (active) |
| CCN(CC)CCN(Cc1cc2ccc(C)cc2[nH]c1=O)C(=O)NC1CCCCC1 | -4.95 (active) |
| COc1ccc2c(c1)C(C)=CC(C)(C)N2C(=O)CNCc1ccc2c(c1)OCO2 | -4.43 (active) |
| CC(C)OC(=O)CN1C(=O)S/C(=C/c2ccc(N3CCCCC3)o2)C1=O | 6.58 (inactive) |
| CCCCn1c(SCC(=O)O)nc2ccccc21 | 3.5 (inactive) |
| O=C(NCC1CCCO1)C1CCN(S(=O)(=O)N2CCCC2)CC1 (stereo not given) | 3.58 (inactive) |
| O=C(OCC(=O)c1ccc[nH]1)c1ccccc1 | 2.07 (inactive) |
| Clc1ccccc1CN(Cc1ccccc1)C(c1cccs1)c1nnnn1C1CCCC1 (stereo not given) | -6.23 (active) |
| COc1ccc(Cc2nc(-c3ccc(NC(=O)c4cccnc4)cc3)no2)cc1 | -4.08 (active) |
| CCOCCCNc1nc2c(C)cccn2c(=O)c1/C=C1\SC(=S)N(C(C)CC)C1=O (stereo not given) | 17.6 (inactive) |
| O=C(C1CC1)N1CCC(c2nc(-c3ccc(S(=O)(=O)NCC4CCCO4)cc3)no2)CC1 (stereo not given) | -7.53 (active) |
| Fc1ccc(NCc2nnc(SCc3nnc(-c4ccccc4)o3)n2Cc2ccccc2)cc1 | -4.77 (active) |
| CCC(=O)Nc1ccc(C(=O)Cn2ncc(Cl)c(Cl)c2=O)cc1 | -3.05 (active) |
| CC(=O)Nc1sc2c(c1CN1CCN(c3ccccn3)CC1)CCCC2 | -1.66 (inactive) |
| O=C(c1ccco1)N1CCN(C(=O)N2c3ccccc3Sc3ccccc32)CC1 | -3.22 (active) |
| CCOc1ccc2[nH]c(=O)c(CN(Cc3cccs3)C(CC)c3nnnn3C(C)(C)CC)cc2c1 (stereo not given) | -3.01 (active) |
| Cc1cc(C)nc(NS(=O)(=O)c2ccc(NC(=O)c3ccc4c(c3)OCO4)cc2)n1 | -0.38 (inactive) |
| COc1ccc(C2C(C#N)=C(N)N(c3ncn[nH]3)C3=C2C(=O)CCC3)cc1 (stereo not given) | 1.75 (inactive) |
| N#C/C(=C\C1=C(N2CCOCC2)C(=C/c2cccc([N+](=O)[O-])c2)/CC1)C(=O)Nc1ccccc1F | 3.07 (inactive) |

| Compound | z-score |
| --- | --- |
| CCN(C(=O)CSc1nc2cc(C(=O)OC)ccc2c(=O)n1Cc1ccco1)c1cccc(C)c1 | 4.54 (inactive) |
| COC(=O)c1cc2occc2n1Cc1c(F)cccc1Cl | 3.08 (inactive) |
| O=C(Nc1ccc(S(=O)(=O)N2CCCCC2)cc1)c1ccncc1 | -3.68 (active) |
| C=CCNC(=S)NNC(=O)c1ccc(OCCCC)cc1 | 0.58 (inactive) |
| CC1CCc2c(sc3nn[nH]c(=O)c23)C1 (stereo not given) | 4.24 (inactive) |
| CN(C)/C=N/c1sc2c(c1C#N)CCC2 | -0.51 (inactive) |
| COc1ccccc1C(c1nnnn1Cc1ccccc1)N1CCN(c2nc3ccccc3s2)CC1 (stereo not given) | -5.06 (active) |
| CC1(C)Cc2c(C#N)c(SCC(=O)c3ccccc3)nc(N3CCOCC3)c2CS1 | -3.04 (active) |
| Cc1cccc(Nc2nc(N)nc(CN3CCN(c4ccccc4)CC3)n2)c1 | -1.36 (inactive) |
| CCCC1CC(=O)OC1(C)C(=O)CSc1n[nH]c(-c2ccccc2)n1 (stereo not given) | -5.89 (active) |
| CN(C)C(=O)CSc1nnc(-c2cnccn2)n1C | 0.77 (inactive) |
| CCN1CC=C2C(C#N)=C(N)C(C#N)(C#N)C(CCc3ccccc3)C2C1 (stereo not given) | 13.8 (inactive) |
| Oc1ccc(Cl)cc1C1=Nc2ccccc2N=C(c2ccco2)C1 | 4.34 (inactive) |
| Cn1c(SCC(=O)NC2CCCCCC2)nnc1-c1cccs1 | 2.42 (inactive) |
| Cc1ccccc1C(=O)N1CCc2ccccc2C1 | 3.99 (inactive) |
| CN1/C(=C/C=C(C#N)C#N)C=Cc2ccccc21 | 5.52 (inactive) |
| COc1cc(N2CCCC2)c(OC)cc1/C=C(/C#N)c1cccc(Br)c1 | 15.4 (inactive) |
| Cc1ccc(-n2cc(-c3ccc([N+](=O)[O-])cc3)[nH]c2=S)c(C)c1 | -6.17 (active) |
| Cc1c(C(=O)O)cccc1-c1ccc(/C=C2/NC(=O)N(c3ccccc3)C2=O)o1 | 3.88 (inactive) |
| C=CCNC(=O)/C(=C\c1ccc(Br)cc1)NC(=O)c1ccccc1OC | 3.42 (inactive) |
| COc1ccccc1OCC(O)Cn1c(=N)n(CCN2CCCCC2)c2ccccc21 (stereo not given) | -5.05 (active) |
| CC(=O)c1c(COC(=O)c2ccncc2)nc2ccccc2[n+]1[O-] | 4.18 (inactive) |
| Cc1nnc(SCC2=C(C(=O)O)N3C(=O)C(NC(=O)Cn4nc(C)c(Cl)c4C)C3SC2)s1 (stereo not given) | 1.08 (inactive) |
| CN(C)c1ccc(C(=O)N/N=C/c2cc(Br)cc(Br)c2O)cc1 | 4.65 (inactive) |

| Compound | z-score |
| --- | --- |
| CCCCN1C(=O)/C(=C/C=C2\SCCN2C)SC1=S | 13.8 (inactive) |
| CCn1c(SCC(=O)Nc2nc3ccc(OC)cc3s2)nc2c1c(=O)n(C)c(=O)n2C | -3.33 (active) |
| O=C1CN(C(=O)COc2ncnc3ccccc23)c2ccccc2N1 | 4.05 (inactive) |
| Cc1cc(N2CCC(C(=O)N3CCN(c4cccc(C)c4C)CC3)CC2)n2ncnc2n1 | -4.36 (active) |
| CNc1nc2c(c(=O)n(C)c(=O)n2C)n1Cc1ccccc1 | -5.04 (active) |
| CC(=O)c1sc2nc(-c3cccs3)cc(C(F)(F)F)c2c1N | 14.9 (inactive) |
| CCc1ccc(NC(=O)c2cc(C(C)C)on2)cc1 | 3.36 (inactive) |
| COc1cccc(NC(=O)N2CCN(c3nnnn3-c3ccccc3)CC2)c1 | 3.09 (inactive) |
| CCOC(=O)c1c(NC(=O)c2nn(CC)cc2Br)c(C#N)cn1-c1ccccc1 | -3.62 (active) |
| O=C(O)c1ccn(COc2ccc(Br)cc2)n1 | 4.62 (inactive) |
| C=CCn1c(-c2oc3nc(-c4ccccc4)cc(-c4ccccc4)c3c2N)n[nH]c1=S | 5.57 (inactive) |
| COc1ccc(CN2CCN(c3ccccn3)CC2)cc1OCc1ccccc1 | -8.87 (active) |
| CCN(CC)c1ccc2cc(/C(N)=N/NC(=O)c3cccs3)c(=O)oc2c1 | 7.11 (inactive) |
| Cc1cc2nc3c(=O)n(Cc4ccccc4)c(=O)[nH]c3nc2cc1N | 12.1 (inactive) |
| Nc1c(C(=O)C2CC2)sc2nc(-c3cccs3)cc(C(F)(F)F)c12 | 15.5 (inactive) |
| Cc1c(C(c2ccc([N+](=O)[O-])cc2)c2c(C)n(C)n(-c3ccccc3)c2=O)c(=O)n(-c2ccccc2)n1C | 4.14 (inactive) |
| O=C(COc1ccc(Cl)cc1)NCc1nnc(SCC(=O)NC2CCCCC2)o1 | 3.28 (inactive) |
| CC(C)(C)C1CCc2c(sc(N)c2C(N)=O)C1 (stereo not given) | -5.29 (active) |
| C=CCc1ccccc1OCC(O)CN1CCN(CCN2C(=O)c3cccc4cccc(c34)C2=O)CC1 (stereo not given) | -5.75 (active) |
| COc1ccc2c(c1)oc(=O)c1ccccc12 | -0.04 (inactive) |
| CCOC(=O)CC1C(=O)NCCN1c1nc2c(C)cccn2c(=O)c1/C=C1\SC(=S)N(C(C)CC)C1=O (stereo not given) | 9.72 (inactive) |
| COc1ccc2cc3cc(C(=O)NCc4ccccn4)oc3nc2c1 | 3.32 (inactive) |
| COc1ccccc1NC(=O)c1c(NC(=O)c2ccco2)sc2c1CCC2 | -3.67 (active) |
| O=C(NCc1cccnc1)c1cnn2ccccc12 | -7.96 (active) |

| Compound | z-score |
| --- | --- |
| Cc1ccc(N2C(=O)c3cccc4c(N5CCN(C)CC5)ccc(c34)C2=O)c2cccnc12 | 5.89 (inactive) |
| CCCn1c(CN2CCN(c3cccc(Cl)c3)CC2)nc2c1c(=O)n(C)c(=O)n2C | -6.4 (active) |
| COCCNC(=O)c1ccc2ccccc2n1 | 1.76 (inactive) |
| Cc1nnc(NC(=O)c2sc3nc(-c4cccs4)cc(C(F)(F)F)c3c2N)s1 | 15.1 (inactive) |
| Cc1cccn2c(=O)c(/C=C3\SC(=S)NC3=O)c(NCCCN3CCOCC3)nc12 | 5.45 (inactive) |
| Cc1cccc(OCC(=O)NNC(=O)Nc2cccc(Cl)c2)c1C | -5.42 (active) |
| CC(=O)c1cc(NC(=O)c2ccc(Cl)cc2)c(=O)oc1/C=C/N(C)C | 3.13 (inactive) |
| CCCCSc1ncc(C(=O)OCC)c(N)n1 | 2.51 (inactive) |
| CC1CCCCC1NC(=O)COC(=O)c1c2c(nc3ccccc13)/C(=C/c1ccco1)CC2 (stereo not given) | 7.1 (inactive) |
| O=C(Nc1ccc(Br)cc1)C(c1ccccc1)c1ccccc1 | -0.28 (inactive) |
| Cn1ccnc1Sc1nc(Nc2cccc(Cl)c2)nc(N2CCOCC2)n1 | -0.82 (inactive) |
| Cc1c(NC(=O)CN2CCN(c3ccc([N+](=O)[O-])cc3)CC2)c(=O)n(-c2ccccc2)n1C | -3.45 (active) |
| S=c1[nH]c2ccc(Cl)cc2[nH]1 | 1.33 (inactive) |
| O=C1CC(=O)C(n2cncn2)C(c2ccc(Cl)cc2)C1 (stereo not given) | -5.08 (active) |
| Brc1ccc(Oc2nsnc2N2CCOCC2)cc1 | 3.88 (inactive) |
| O=C(COc1ccccc1)N1CCN=C1c1ccccc1 | 3.07 (inactive) |
| COCc1cc(C)nc(Nc2ccccc2C)c1C#N | 3.32 (inactive) |
| CCC(c1nnnn1C1CCCC1)N(Cc1cccs1)Cc1cc2cc(C)ccc2[nH]c1=O (stereo not given) | -3.35 (active) |
| O=C(NNC(=O)c1cccnc1)NC12CC3CC(CC(C3)C1)C2 | -3.86 (active) |
| CC(CNC(=O)c1cncc(O)c1)NC(=O)c1cncc(O)c1 (stereo not given) | 3.21 (inactive) |
| CC1CCc2c(C(=O)N3CCN(S(=O)(=O)c4cccs4)CC3)csc2C1 (stereo not given) | -3.81 (active) |
| COC(=O)c1ccc(N2CCN(S(=O)(=O)c3ccc4ccccc4c3)CC2)c([N+](=O)[O-])c1 | -4.04 (active) |
| CCCN(CCC)S(=O)(=O)c1ccc(C(=O)OCCN2C(=O)c3cccc4c(N5CCOCC5)ccc(c34)C2=O)cc1 | 6.18 (inactive) |
